Consider 27 compounds from PubChem BioAssay (EPA / NIEHS).

Molecules are shown by their SMILES. Several values for one entry are separate records, joined by “and”; a condition that tells them apart may be missing. Identical values can stand only once. Results filed as inconclusive are left out. Activity calls are given as the source filed them. Rule for the calls: active = hit-call score of the fitted dose curve at least 0.9, where 1 is the maximum; inconclusive = response in the unintended direction; inactive = score below 0.9.

A short description of experiment [1]: ATG_XTT_Cytotoxicity: Cytotoxicity Assessment in the Attagene TRANS-FACTORIAL HepG2 Assay (AID 2283584). Summed up: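 HepG2 human liver cells, transiently transfected with multiple GAL4-UAS reporter units, were dosed and read at 24 h by XTT as cell number. Loss of signal was fitted relative to DMSO negative control baseline.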
The nature of experiment [2]: TOX21_p53_BLA_p2_viability: Viability Assessment in the Tox21 HCT-116 p53 Agonism Beta-lactamase Assay, Phase 2 (AID 2283591).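 Note: compound exposure lasted 16 h at 37 °C; actives lower the ATP signal meaning cytotoxicity.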 In short, it runs like this:
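HCT116 p53-bla cells, 4000/well, dosed after 5 h plating (217-fold dilution of DMSO stocks) and incubated 16 h at 37C. Viability taken as cellular ATP by CellTiter-Glo luminescence after 30 min RT; signal loss marks cytotoxicity.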

Experiment [3] has as its target Cellular tumor antigen p53 (Homo sapiens) (UniProt P04637). Put plainly: TOX21_p53_BLA_p2_ratio: Tox21 HCT-116 p53 Agonism Beta-lactamase Assay, Ratio, Phase 2 (AID 2283592). In short, it runs like this: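 Ratio endpoint: beta-lactamase cleavage of CCF4-AM, blue (460 nm) over green (530 nm). HCT116 reporter line; 16 h treatment, 37C; substrate 2 h RT.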
The nature of experiment [4]: TOX21_p53_BLA_p3_viability: Viability Assessment in the Tox21 HCT-116 p53 Agonism Beta-lactamase Assay, Phase 3 (AID 2283593).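 Note: cells exposed to compound for 16 h before reading.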 In short, it runs like this:
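HCT116 cells, 4000/well, dosed 5 h after plating by pin transfer (217-fold dilution from DMSO stock) and incubated 16 h at 37C, 5% CO2. Viability read as ATP luminescence with CellTiter-Glo after 30 min at room temperature.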

Experiment [5] deals with Cellular tumor antigen p53 (Homo sapiens) (UniProt P04637). Put plainly: TOX21_p53_BLA_p3_ratio: Tox21 HCT-116 p53 Agonism Beta-lactamase Assay, Ratio, Phase 3 (AID 2283596). In short, it runs like this:
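Cells were seeded at 4000/well, rested 5 h at 37C, then dosed with DMSO compound solutions (217-fold dilution) for 16 h. CCF4-AM substrate was loaded for 2 h at room temperature, and the 460/530 nm emission ratio was fitted for gain of signal versus DMSO.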

A short description of experiment [6]: TOX21_p53_BLA_p4_viability: Viability Assessment in the Tox21 HCT-116 p53 Agonism Beta-lactamase Assay, Phase 4 (AID 2283597).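 Note: hits lower the luminescence signal meaning cytotoxicity.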 Summed up: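 Cytotoxicity was inferred from loss of CellTiter-Glo luminescence. HCT116 cells had been dosed with compounds after 5 h plating, incubated 16 h at 37C and 5% CO2, and exposed to the CCF4-AM substrate for 2 h.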
Experiment [7] has as its target Cellular tumor antigen p53 (Homo sapiens) (UniProt P04637). Put plainly: TOX21_p53_BLA_p5_ratio: Tox21 HCT-116 p53 Agonism Beta-lactamase Assay, Ratio, Phase 5 (AID 2283599). Summed up:
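HCT-116 p53-bla cells (4000/well) plated 5 h, dosed with compound (217-fold DMSO dilution) for 16 h at 37 C; CCF4-AM substrate 2 h at room temperature. Activity is the 460/530 nm emission ratio (405 nm excitation), fitted in gain-of-signal direction versus DMSO.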

Experiment [8] can be described thus: TOX21_p53_BLA_p5_viability: Viability Assessment in the Tox21 HCT-116 p53 Agonism Beta-lactamase Assay, Phase 5 (AID 2283600). Summed up: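 Luciferase-coupled ATP quantitation of cells treated for 16 h (37C, 5% CO2) with test chemicals delivered in DMSO via a 217-fold dilution; 4000 cells/well; reagent incubated 30 min at room temperature before luminescence reading.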

In experiment [9] the target is Cellular tumor antigen p53 (Homo sapiens) (UniProt P04637). Put plainly: TOX21_p53_BLA_p4_ratio: Tox21 HCT-116 p53 Agonism Beta-lactamase Assay, Ratio, Phase 4 (AID 2283601). In short, it runs like this: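 HCT-116 p53 beta-lactamase reporter cells (4000/well) preincubated 5 h, then compound (217-fold dilution of DMSO stock) for 16 h at 37C. CCF4-AM substrate added 2 h at room temperature; 460/530 nm emission ratio fitted upward versus DMSO.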
Sequence of Cellular tumor antigen p53 (Homo sapiens) (P04637 whole entry, looked up): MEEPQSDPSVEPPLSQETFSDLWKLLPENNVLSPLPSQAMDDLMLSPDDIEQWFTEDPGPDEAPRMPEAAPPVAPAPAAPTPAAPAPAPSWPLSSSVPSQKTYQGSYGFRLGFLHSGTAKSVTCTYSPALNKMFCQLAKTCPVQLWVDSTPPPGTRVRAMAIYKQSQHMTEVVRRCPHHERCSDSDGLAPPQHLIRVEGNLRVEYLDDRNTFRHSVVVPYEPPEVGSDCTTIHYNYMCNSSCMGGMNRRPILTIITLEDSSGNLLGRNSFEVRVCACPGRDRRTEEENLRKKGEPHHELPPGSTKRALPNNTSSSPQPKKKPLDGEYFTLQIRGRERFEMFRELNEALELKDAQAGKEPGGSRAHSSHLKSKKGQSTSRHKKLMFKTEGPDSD

Regarding `COc1cc([C@@H]2c3cc4c(cc3[C@@H](O[C@@H]3O[C@@H]5CO[C@@H](C)O[C@H]5[C@H](O)[C@H]3O)[C@H]3COC(=O)[C@H]23)OCO4)cc(OC)c1O`, the result in experiment [1], in experiment [2], in experiment [4], in experiment [6] and in experiment [8] was inactive. Moreover, the concentration at half-maximal activity (AC50) was 1.36 µM (active) and 3.57 µM (active) in experiment [3]; 852 nM (active) and 3.18 µM (active) in experiment [5]; 2.56 µM (active) and 4.83 µM (active) in [7]; 6.18 µM (active) and 1.98 µM (active) in experiment [9].

With `COC(=O)c1ccc(OC)cc1`, the compound was classed as inactive in experiment [1], in [2], in experiment [3], in experiment [4], in experiment [5] and in experiment [6]. Besides, the outcome in experiment [7] and in experiment [9] was inactive.

Consider `NC(=S)NNC(N)=S`, for which the call in experiment [1], in experiment [2], in experiment [3], in experiment [4], in [5] and in experiment [6] was inactive. The outcome in [7], in experiment [8] and in [9] was inactive.

Take `CC1(C)C2=CCCC(C)(C)[C@]23CC[C@H]1C3`: the outcome in experiment [1], in experiment [2], in experiment [3], in experiment [4], in experiment [5] and in experiment [6] was inactive. Also, the result in experiment [7], in [8] and in experiment [9] was inactive.

For `Cc1ccc(-c2ccccc2)cc1`, the compound was called inactive in [1], in [2], in [3], in experiment [4], in [5] and in experiment [7]. In addition, in [8], the compound was called inactive.

For `CN1C(=O)c2ccccc2C1=O`, the call in experiment [1], in experiment [2], in [3], in experiment [4], in [5] and in [6] was inactive. Also, the outcome in [7], in experiment [8] and in [9] was inactive.

Turning to `Brc1ccc(Br)c(Br)c1`, the compound was called inactive in experiment [1], in experiment [2], in experiment [3], in experiment [4], in experiment [5] and in [6]. Besides, the result in experiment [7], in experiment [8] and in [9] was inactive.

As for `CC(=O)CC(=O)Nc1ccc(C)cc1C`, the result in experiment [1], in experiment [2], in [3], in experiment [4], in [5] and in experiment [6] was inactive. The compound was called inactive in experiment [8].

In the case of `Cc1ncc([N+](=O)[O-])n1CCO`, the call in experiment [1], in [2], in [3], in experiment [4], in [5] and in experiment [6] was inactive. In addition, the result in experiment [7], in [8] and in [9] was inactive.

For `C=CCCCCCCCCCC`, the result in experiment [1], in [2], in experiment [3], in [4], in experiment [5] and in [6] was inactive. Further, the result in [7], in [8] and in [9] was inactive.

Take `IC(I)I`: the outcome in experiment [1], in experiment [2], in [3], in experiment [4], in experiment [5] and in experiment [6] was inactive. Also, the outcome in [7], in [8] and in experiment [9] was inactive.

Take `CCCCN(CCCC)C(=O)N(CCCC)CCCC`: the compound was called inactive in [1], in [2], in experiment [3], in [4], in experiment [5] and in experiment [7]. For the same compound, the compound was classed as inactive in experiment [8] and in experiment [9].

As for `CC(CN=Cc1ccccc1O)N=Cc1ccccc1O` (stereo unspecified), the compound was called inactive in experiment [1], in experiment [2], in [3], in [4], in [5] and in [7].

On to `O=C(CS)OCCOC(=O)CS`, for which the call in [1], in [2] and in [6] was inactive. In addition, the AC50 is 42.9 µM (active) in experiment [3], 39.3 µM (active) in [5] and 58.3 µM (active) in experiment [7].

On to `CCOC(=O)COC(=O)c1cc(Oc2ccc(C(F)(F)F)cc2Cl)ccc1[N+](=O)[O-]`, for which the compound was called inactive in [1], in experiment [2], in [3], in experiment [4], in experiment [6] and in experiment [8].

Turning to `[Cl][Au]([Cl])[Cl]`, the outcome in experiment [1], in [7] and in experiment [8] was inactive. Also, the AC50 in experiment [2] is 45.6 µM (active); in experiment [3], 74.1 µM (active); in [4], 75.1 µM (active); in [6] it was 70.7 µM (active).

As for `CCOC(=O)CCc1ccccc1`, the compound was classed as inactive in [1], in experiment [2], in experiment [3], in [4] and in [8].

Take `CC(Oc1cc(Cl)ccc1Cl)C(=O)O` (stereo unspecified): the outcome in experiment [1], in experiment [2], in [3], in experiment [4] and in experiment [8] was inactive.

For `Cc1ccc2c(c1)C(=O)OC2=O`, the compound was classed as inactive in [1], in experiment [2], in experiment [3], in experiment [4], in experiment [6] and in experiment [7]. Also, the outcome in experiment [8] was inactive.

Regarding `C#CC(C)(O)CC(C)C` (stereo unspecified), the outcome in [1], in [2], in experiment [3], in [4], in experiment [7] and in experiment [8] was inactive.

Regarding `CCC(C)S` (stereo unspecified), the result in [1], in experiment [2], in [3], in experiment [4], in experiment [7] and in experiment [8] was inactive.

On to `C#CC(C)N(C)C(=O)Nc1ccc(Cl)cc1` (stereo unspecified), for which the compound was called inactive in experiment [1], in experiment [2], in experiment [3], in experiment [5], in experiment [6] and in experiment [7]. For the same compound, the outcome in [8] was inactive.

Turning to `C=C(C)C(=O)OCCOCCOCCOC(=O)C(=C)C`, the compound was classed as inactive in experiment [1], in [2], in [3], in [4], in experiment [5] and in [7]. The outcome in [8] and in experiment [9] was inactive.

For the compound `CC(=O)c1c(C)c([N+](=O)[O-])c(C(C)(C)C)c([N+](=O)[O-])c1C`, the compound was called inactive in [1], in experiment [2], in experiment [3], in experiment [4], in experiment [6] and in [7]. Further, the compound was classed as inactive in [8] and in experiment [9].

As to `CCCCCCOC(=O)C(C)C`, the compound was called inactive in [1], in experiment [2], in experiment [3], in experiment [4], in experiment [5] and in [7]. Moreover, the result in [9] was inactive.

Turning to `CCCCCC(=O)CC`, the call in experiment [1], in [2], in experiment [3], in [4], in [5] and in [7] was inactive. Besides, the result in experiment [8] and in [9] was inactive.

For the compound `CCCCC(CC)C(=O)OC(C)C` (stereo unspecified), the compound was called inactive in experiment [1], in [2], in experiment [3], in [5], in [7] and in experiment [8]. Moreover, the outcome in experiment [9] was inactive.
